According to PubChem BioAssay (NCI):
The panel holds about 83,000 compounds, 20% with a hit somewhere; the sample as a whole holds those more often.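 Cells were grown in 96-well plates and exposed to the test compound at a single concentration for 48 hours; results are reported as percent growth, with values below 10 considered active.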 The source made the active and inactive calls.

Tests used:
Assay in all cases: NCI-60 one-dose screen, 48 h (100 = growth as untreated, 0 = no growth, -100 = all killed)
Conditions in all cases: 10 µM unless noted
[1] = system: SR leukemia
[2] = system: RPMI-8226 leukemia
[3] = system: OVCAR-8 ovarian
[4] = system: OVCAR-5 ovarian
[5] = system: OVCAR-4 ovarian
[6] = system: SK-OV-3 ovarian
[7] = system: IGROV1 ovarian
[8] = system: OVCAR-3 ovarian
[9] = system: HS 578T breast
[10] = system: NCI/ADR-RES ovarian

Measured: growth

CCOC(=O)C(=O)CC(=O)c1ccccc1
inactive: [1] 79.7% | [2] 98.4% | [3] 101% | [4] 95.1% | [5] 104% | [6] 111% | [7] 93.3% | [8] 106% | [9] 106% | [10] 93.1%

COC1OC(C(O)C(O)CO)C(O)C(O)C1O (stereo not given)
inactive: [1] 97.7% | [2] 93.3% | [3] 105% | [4] 88.7% | [5] 109% | [6] 95.6% | [7] 103% | [8] 109% | [9] 109% | [10] 106%

COc1cc(CC#N)c([N+](=O)[O-])cc1OC
inactive: [1] 91.2% | [2] 109% | [3] 98.2% | [4] 111% | [5] 128% | [6] 111% | [7] 95.6% | [8] 109% | [9] 117% | [10] 105%

C1Cc2onc(-c3noc4c3CCC4)c2C1
inactive: [1] 99.1% | [2] 113% | [3] 110% | [4] 103% | [5] 105% | [6] 106% | [7] 114% | [8] 115% | [9] 114% | [10] 115%

Cc1onc(-c2c(F)cccc2Cl)c1-c1ncc(-c2ccc(Br)cc2)o1
inactive: [1] 13.7% | [2] 22.6% | [3] 38.3% | [4] 70% | [5] 48% | [6] 66.1% | [7] 36.8% | [8] 43.6% | [9] 66.6% | [10] 31.1%

CCCCNC(=O)c1ccc(OCC)cc1
inactive: [1] 104% | [2] 99.1% | [3] 103% | [4] 96.1% | [5] 101% | [6] 98.7% | [7] 108% | [8] 105% | [9] 101% | [10] 100%

O=C(NCc1ccccc1)c1cccc([N+](=O)[O-])c1
inactive: [1] 92.4% | [2] 91% | [3] 97.2% | [4] 116% | [5] 111% | [6] 108% | [7] 101% | [8] 106% | [9] 91.2% | [10] 104%

CCOc1ccc(C(=O)O)cc1
inactive: [1] 99.4% | [2] 103% | [3] 106% | [4] 105% | [5] 103% | [6] 98.8% | [7] 113% | [8] 115% | [9] 95.3% | [10] 105%

Cc1[nH]n(-c2ccccc2)c(=O)c1C=NC(=S)C(N)=S
inactive: [1] 89.9% | [2] 94.6% | [3] 99.9% | [4] 109% | [5] 104% | [6] 96% | [7] 112% | [8] 108% | [9] 92.1% | [10] 101%

CCC(C)c1c(N)n(S(=O)(=O)c2ccc(C)cc2)oc1=O (stereo not given)
inactive: [1] 107% | [2] 100% | [3] 96.6% | [4] 99.1% | [5] 109% | [6] 113% | [7] 88.7% | [8] 118% | [9] 130% | [10] 120%

O=S1(=O)c2ccccc2Oc2ccccc21
inactive: [1] 101% | [2] 110% | [3] 99.6% | [4] 96.3% | [5] 100% | [6] 104% | [7] 105% | [8] 114% | [9] 106% | [10] 108%

Nc1ncnc(Nc2ccc(C(F)(F)F)cc2)n1
inactive: [1] 102% | [2] 109% | [3] 102% | [4] 99.8% | [5] 107% | [6] 100% | [7] 100% | [8] 113% | [9] 108% | [10] 104%

CC(C)C(=O)OCCOc1ccc(C(C)(C)C)cc1
inactive: [1] 98.6% | [2] 97.7% | [3] 99.5% | [4] 103% | [5] 98.6% | [6] 108% | [7] 104% | [8] 107% | [9] 93.9% | [10] 100%

CC(=O)OC/C(C)=C\CC(C)COC(C)=O (stereo not given)
inactive: [1] 83% | [2] 94.2% | [3] 99.8% | [4] 111% | [5] 105% | [6] 101% | [7] 106% | [8] 112% | [9] 100% | [10] 104%

CCOC(=O)CSCCC#N
inactive: [1] 94.2% | [2] 106% | [3] 96.8% | [4] 85% | [5] 105% | [6] 92.5% | [7] 107% | [8] 111% | [9] 107% | [10] 100%

O=C(O)c1ccc(OCc2ccccc2)cc1
inactive: [1] 99.8% | [2] 97.5% | [3] 97.9% | [4] 93.5% | [5] 102% | [6] 98.8% | [7] 91.1% | [8] 118% | [9] 96% | [10] 104%

CCOC(=O)c1ccc(Nc2sc(C(=O)c3ccc(Br)cc3)c(N)c2C#N)cc1
inactive: [1] 18.6% | [2] 18.7% | [3] 29.6% | [4] 46.8% | [5] 70.5% | [6] 11.7% | [7] 31.3% | [9] 20.8% | [10] 22%
active: [8] -6.38%

CC(=O)NNC(=S)/N=C\C(C(=O)c1ccccc1)=C(/O)c1ccccc1
inactive: [1] 102% | [2] 104% | [3] 102% | [4] 97.2% | [5] 114% | [6] 91.8% | [7] 95% | [8] 109% | [9] 106% | [10] 99%

Nc1ccn(C2CC(N)C(CO)O2)c(=O)n1 (stereo not given)
inactive: [1] 54.5% | [2] 31.5% | [3] 45.6% | [4] 108% | [5] 86.7% | [6] 69.6% | [7] 87.1% | [8] 115% | [9] 114% | [10] 46%

CC(=O)c1cccc(N(C)S(=O)(=O)c2ccc(C)cc2)c1
inactive: [1] 44.7% | [2] 102% | [3] 101% | [4] 90.7% | [5] 87.7% | [6] 109% | [7] 82.5% | [8] 105% | [9] 102% | [10] 82.4%

C=CCN1CCCC1=O
inactive: [1] 90.2% | [2] 96.6% | [3] 110% | [4] 124% | [5] 94.8% | [6] 92.9% | [7] 114% | [8] 128% | [9] 109% | [10] 110%

NNc1ncccn1
inactive: [1] 98.2% | [2] 108% | [3] 108% | [4] 108% | [5] 101% | [6] 105% | [7] 111% | [8] 101% | [9] 91.5% | [10] 104%

CC(C)NC(=O)OCc1c(COC(=O)NC(C)C)c(-c2ccc(Cl)cc2)n2c1CCC2
inactive: [2] 93.4% | [3] 63.3% | [4] 85.1% | [5] 48.9% | [6] 40.8% | [7] 70.3% | [8] 66% | [9] 73.6% | [10] 46.5%
active: [1] 2.94%

C#CCSc1nnnn1-c1ccccc1
inactive: [1] 86.9% | [2] 72.4% | [3] 80.9% | [4] 92% | [5] 92.6% | [6] 104% | [7] 92.8% | [8] 79.1% | [9] 102% | [10] 86.7%

ClCC(Cl)C1CCC(Cl)C(Cl)C1 (stereo not given)
inactive: [1] 99.5% | [2] 100% | [3] 95.6% | [4] 105% | [5] 104% | [6] 100% | [7] 117% | [8] 114% | [9] 103% | [10] 104%

O=C(NCCc1ccccc1)/C(=C\c1ccc(Cl)cc1Cl)NC(=O)c1ccccc1
inactive: [1] 87.6% | [2] 92% | [3] 95.3% | [4] 101% | [5] 98.7% | [6] 97.6% | [7] 96.3% | [8] 94.1% | [9] 96.4% | [10] 91.8%

O=C(O)c1cc(I)ccc1O
inactive: [1] 103% | [2] 107% | [3] 109% | [4] 97.5% | [5] 107% | [6] 103% | [7] 114% | [8] 116% | [9] 111% | [10] 98%

Ic1cccs1
inactive: [1] 97.9% | [2] 106% | [3] 99.2% | [4] 107% | [5] 102% | [6] 115% | [7] 105% | [8] 107% | [9] 98.8% | [10] 98.8%

CC1CN(CCO)CC(C)O1 (stereo not given)
inactive: [1] 103% | [2] 111% | [3] 107% | [4] 93.1% | [5] 99.7% | [6] 96.9% | [7] 103% | [8] 106% | [9] 74.4% | [10] 106%

CCCNS(=O)(=O)c1ccc(Cl)cc1
inactive: [1] 98.9% | [2] 99.7% | [3] 104% | [4] 110% | [5] 102% | [6] 99.6% | [7] 105% | [8] 109% | [9] 88.1% | [10] 101%
